According to the supplement of paper PMC10849652:
The full data set covers some 8,800 targets. This sample favours those with a hit. About 0.5% of all pairs of compound and target were hits. A number with no mark means an inactive call.

Assays:
Experiment in all cases: log2 fold change, soluble protein after heating vs DMSO (PISA); higher = thermal stabilisation; K562 lysate, 10 uM; active = over 0.2 and 3.5 SD of the protein, either way, in both replicates (recomputed)
vemurafenib = compound: CCCS(=O)(=O)Nc1ccc(F)c(C(=O)c2c[nH]c3ncc(-c4ccc(Cl)cc4)cc23)c1F [vemurafenib]
Method in brief: (§1)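 Following dounce homogenisation of K562 pellets in PBS pH 7.4 with 1 mM MgCl2, crude extract at 1 mg/mL protein was incubated for 30 min with 10 μM compound. Aliquots were then heated for 3 min over 48°C-58°C and pooled, NP-40 was added to 0.5% at 4°C, and soluble protein was recovered as the supernatant at 21,000xg for 90 min. Channel-sum-equalised TMTpro 16plex LC-MS/MS quantified this protein. Each value, from duplicates, is a log-two fold change in thermal stability relative to solvent controls.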

[1] = compound: CCCS(=O)(=O)Nc1ccc(F)c(C(=O)c2c[nH]c3ncc(Cl)cc23)c1F
Method in brief: as §1

barasertib = compound: CCN(CCCOc1ccc2c(Nc3cc(CC(=O)Nc4cccc(F)c4)[nH]n3)ncnc2c1)CCOP(=O)(O)O [barasertib]
Method in brief: as §1

[2] = compound: CC[C@@H]1C(=O)N(C)c2cnc(Nc3ccc(C(=O)NC4CCN(C)CC4)cc3OC)nc2N1C1CCCC1
Method in brief: as §1

volasertib = compound: CC[C@@H]1C(=O)N(C)c2cnc(Nc3ccc(C(=O)N[C@H]4CC[C@H](N5CCN(CC6CC6)CC5)CC4)cc3OC)nc2N1C(C)C [volasertib]
Method in brief: as §1

[3] = compound: CCn1c(C(=O)N(C2CC2)C2CC2)cc2c3c(ncn3C)c(Nc3cc(C)n(C)n3)nc21
Method in brief: as §1

[4] = compound: CCn1cc(-c2ccnc3[nH]c(-c4cccc(CN(C)C)c4)cc23)c(-c2ccc(NC(=O)N(C)C)cc2)n1
Method in brief: as §1

[5] = compound: CN1CCC(CNc2ccc3ncc(-c4cccc(OC(F)(F)F)c4)n3n2)CC1
Method in brief: as §1

saracatinib = compound: CN1CCN(CCOc2cc(OC3CCOCC3)c3c(Nc4c(Cl)ccc5c4OCO5)ncnc3c2)CC1 [saracatinib]
Method in brief: as §1

sotrastaurin = compound: CN1CCN(c2nc(C3=C(c4c[nH]c5ccccc45)C(=O)NC3=O)c3ccccc3n2)CC1 [sotrastaurin]
Method in brief: as §1

Sequence of UniProt P24468 (P24468 whole entry, looked up): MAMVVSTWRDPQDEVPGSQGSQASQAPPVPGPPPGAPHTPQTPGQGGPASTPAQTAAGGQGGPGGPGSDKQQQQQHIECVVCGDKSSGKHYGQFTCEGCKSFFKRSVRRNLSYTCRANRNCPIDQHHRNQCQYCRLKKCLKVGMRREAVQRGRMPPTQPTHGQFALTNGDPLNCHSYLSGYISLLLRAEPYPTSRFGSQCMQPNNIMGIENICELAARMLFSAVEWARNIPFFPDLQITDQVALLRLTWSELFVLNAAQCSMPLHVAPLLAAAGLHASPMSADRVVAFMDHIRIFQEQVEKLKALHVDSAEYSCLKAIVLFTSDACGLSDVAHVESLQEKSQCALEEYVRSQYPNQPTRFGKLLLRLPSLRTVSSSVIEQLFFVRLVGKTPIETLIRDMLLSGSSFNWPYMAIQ
Sequence of UniProt Q9UK39 (Q9UK39 whole entry, looked up): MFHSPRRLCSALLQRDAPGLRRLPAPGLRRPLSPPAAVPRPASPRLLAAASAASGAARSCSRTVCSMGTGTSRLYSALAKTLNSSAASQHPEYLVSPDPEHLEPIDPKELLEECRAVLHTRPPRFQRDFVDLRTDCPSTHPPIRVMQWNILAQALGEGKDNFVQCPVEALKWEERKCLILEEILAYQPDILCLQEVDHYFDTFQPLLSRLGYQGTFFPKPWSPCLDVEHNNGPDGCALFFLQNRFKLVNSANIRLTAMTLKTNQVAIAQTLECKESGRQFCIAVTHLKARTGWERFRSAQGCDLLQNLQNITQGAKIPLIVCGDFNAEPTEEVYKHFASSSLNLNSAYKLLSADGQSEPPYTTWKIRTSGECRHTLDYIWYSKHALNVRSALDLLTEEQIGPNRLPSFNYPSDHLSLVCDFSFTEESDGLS
Sequence of UniProt P13533 (P13533 whole entry, looked up): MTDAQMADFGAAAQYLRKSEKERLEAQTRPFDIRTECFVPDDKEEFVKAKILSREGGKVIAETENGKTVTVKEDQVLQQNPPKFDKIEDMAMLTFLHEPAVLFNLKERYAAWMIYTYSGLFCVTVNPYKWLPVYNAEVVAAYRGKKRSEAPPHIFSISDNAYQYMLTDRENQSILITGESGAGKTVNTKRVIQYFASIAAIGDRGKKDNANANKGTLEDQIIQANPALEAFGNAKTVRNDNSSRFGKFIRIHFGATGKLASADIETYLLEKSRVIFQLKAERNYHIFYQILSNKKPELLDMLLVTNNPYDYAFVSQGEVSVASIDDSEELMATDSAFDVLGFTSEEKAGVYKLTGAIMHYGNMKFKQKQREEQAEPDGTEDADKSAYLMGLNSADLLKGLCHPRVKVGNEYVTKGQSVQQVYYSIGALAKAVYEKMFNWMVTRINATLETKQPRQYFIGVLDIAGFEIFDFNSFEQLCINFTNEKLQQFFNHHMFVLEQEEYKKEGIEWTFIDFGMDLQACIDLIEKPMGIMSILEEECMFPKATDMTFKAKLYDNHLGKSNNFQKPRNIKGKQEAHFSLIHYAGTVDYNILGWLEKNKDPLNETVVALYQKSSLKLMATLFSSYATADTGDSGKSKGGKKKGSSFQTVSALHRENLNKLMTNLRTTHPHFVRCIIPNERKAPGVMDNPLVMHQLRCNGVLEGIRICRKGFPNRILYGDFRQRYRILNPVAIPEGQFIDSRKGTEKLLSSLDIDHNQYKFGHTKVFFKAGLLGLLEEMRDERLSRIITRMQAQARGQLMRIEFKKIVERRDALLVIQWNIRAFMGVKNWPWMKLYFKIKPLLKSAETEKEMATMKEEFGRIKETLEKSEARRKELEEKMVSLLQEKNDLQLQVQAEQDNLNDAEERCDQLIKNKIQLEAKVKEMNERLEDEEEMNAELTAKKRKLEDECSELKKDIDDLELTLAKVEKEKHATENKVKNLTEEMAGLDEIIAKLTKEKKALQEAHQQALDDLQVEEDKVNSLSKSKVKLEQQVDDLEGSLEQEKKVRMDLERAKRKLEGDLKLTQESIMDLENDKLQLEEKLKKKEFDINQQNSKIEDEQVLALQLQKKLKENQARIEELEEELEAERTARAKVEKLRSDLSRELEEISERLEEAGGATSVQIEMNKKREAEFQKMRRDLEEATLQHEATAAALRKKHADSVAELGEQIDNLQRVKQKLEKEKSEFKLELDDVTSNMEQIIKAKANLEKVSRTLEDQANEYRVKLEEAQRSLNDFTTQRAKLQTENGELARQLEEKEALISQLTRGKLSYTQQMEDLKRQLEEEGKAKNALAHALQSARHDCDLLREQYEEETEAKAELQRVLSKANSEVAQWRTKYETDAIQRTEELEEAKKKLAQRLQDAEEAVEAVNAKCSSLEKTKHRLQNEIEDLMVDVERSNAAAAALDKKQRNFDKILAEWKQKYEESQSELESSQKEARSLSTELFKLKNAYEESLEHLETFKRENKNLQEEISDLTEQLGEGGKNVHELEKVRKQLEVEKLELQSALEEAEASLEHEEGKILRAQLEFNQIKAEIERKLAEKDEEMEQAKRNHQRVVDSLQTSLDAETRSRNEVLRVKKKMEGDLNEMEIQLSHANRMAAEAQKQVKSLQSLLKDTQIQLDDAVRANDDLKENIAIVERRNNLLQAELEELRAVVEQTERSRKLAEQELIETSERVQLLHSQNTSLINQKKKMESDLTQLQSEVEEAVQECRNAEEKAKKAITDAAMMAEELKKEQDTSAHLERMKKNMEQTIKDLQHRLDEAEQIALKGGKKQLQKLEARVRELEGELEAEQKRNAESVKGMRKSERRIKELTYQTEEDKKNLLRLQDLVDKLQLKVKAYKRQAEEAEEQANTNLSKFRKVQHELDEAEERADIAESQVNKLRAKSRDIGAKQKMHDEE
Sequence of UniProt Q8NE18 (Q8NE18 whole entry, looked up): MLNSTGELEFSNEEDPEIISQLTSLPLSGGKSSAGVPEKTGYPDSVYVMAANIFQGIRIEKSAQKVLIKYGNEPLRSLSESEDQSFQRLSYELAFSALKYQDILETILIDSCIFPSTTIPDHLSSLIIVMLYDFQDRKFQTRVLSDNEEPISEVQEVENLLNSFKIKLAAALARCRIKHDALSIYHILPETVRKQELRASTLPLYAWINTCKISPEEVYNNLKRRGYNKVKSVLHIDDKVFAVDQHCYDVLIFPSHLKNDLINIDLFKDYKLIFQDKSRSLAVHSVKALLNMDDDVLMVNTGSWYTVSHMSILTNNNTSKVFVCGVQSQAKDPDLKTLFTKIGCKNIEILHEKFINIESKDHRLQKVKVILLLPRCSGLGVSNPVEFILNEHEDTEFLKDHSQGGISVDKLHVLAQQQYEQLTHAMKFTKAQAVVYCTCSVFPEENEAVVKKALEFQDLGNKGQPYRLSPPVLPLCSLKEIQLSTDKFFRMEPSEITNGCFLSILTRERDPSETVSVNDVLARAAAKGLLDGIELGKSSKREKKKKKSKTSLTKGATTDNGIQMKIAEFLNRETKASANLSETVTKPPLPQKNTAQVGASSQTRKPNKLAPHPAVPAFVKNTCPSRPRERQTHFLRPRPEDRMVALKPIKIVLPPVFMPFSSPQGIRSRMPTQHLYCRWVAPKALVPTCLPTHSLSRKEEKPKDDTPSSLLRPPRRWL
Sequence of UniProt Q9UBD5 (Q9UBD5 whole entry, looked up): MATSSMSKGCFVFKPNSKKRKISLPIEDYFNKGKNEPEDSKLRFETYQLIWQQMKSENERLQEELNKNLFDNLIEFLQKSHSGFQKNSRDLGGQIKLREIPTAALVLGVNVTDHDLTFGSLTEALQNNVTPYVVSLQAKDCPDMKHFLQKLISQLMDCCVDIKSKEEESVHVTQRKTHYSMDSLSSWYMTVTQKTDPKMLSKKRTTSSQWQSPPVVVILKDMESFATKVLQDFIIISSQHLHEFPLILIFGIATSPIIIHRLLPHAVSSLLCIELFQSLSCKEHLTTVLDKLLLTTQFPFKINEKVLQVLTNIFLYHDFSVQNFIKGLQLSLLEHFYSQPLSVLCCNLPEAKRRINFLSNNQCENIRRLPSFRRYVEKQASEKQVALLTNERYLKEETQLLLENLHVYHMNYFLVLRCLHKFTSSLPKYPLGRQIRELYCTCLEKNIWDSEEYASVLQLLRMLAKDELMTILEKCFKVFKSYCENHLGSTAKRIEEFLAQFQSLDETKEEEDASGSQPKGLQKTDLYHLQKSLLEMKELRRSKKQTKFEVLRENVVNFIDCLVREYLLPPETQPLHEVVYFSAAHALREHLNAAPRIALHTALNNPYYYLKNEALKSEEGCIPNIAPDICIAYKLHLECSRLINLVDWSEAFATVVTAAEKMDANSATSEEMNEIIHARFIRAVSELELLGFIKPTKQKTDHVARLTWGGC
Sequence of UniProt P49757 (P49757 whole entry, looked up): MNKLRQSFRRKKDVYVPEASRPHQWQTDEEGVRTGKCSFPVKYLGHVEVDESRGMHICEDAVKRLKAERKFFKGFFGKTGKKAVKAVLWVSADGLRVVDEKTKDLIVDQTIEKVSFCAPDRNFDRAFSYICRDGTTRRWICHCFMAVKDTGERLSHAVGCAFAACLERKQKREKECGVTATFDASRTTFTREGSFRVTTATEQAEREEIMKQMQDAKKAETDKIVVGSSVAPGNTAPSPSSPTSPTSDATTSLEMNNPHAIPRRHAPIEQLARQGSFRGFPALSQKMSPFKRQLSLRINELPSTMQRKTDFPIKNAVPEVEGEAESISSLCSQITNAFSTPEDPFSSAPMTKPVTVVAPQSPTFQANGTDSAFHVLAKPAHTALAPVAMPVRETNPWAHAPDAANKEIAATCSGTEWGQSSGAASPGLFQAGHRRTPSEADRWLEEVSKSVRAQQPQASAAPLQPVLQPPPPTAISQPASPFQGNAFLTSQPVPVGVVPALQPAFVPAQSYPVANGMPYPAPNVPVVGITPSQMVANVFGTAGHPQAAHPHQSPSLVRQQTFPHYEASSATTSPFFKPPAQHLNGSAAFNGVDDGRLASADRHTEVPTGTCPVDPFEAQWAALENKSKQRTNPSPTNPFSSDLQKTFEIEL
Sequence of UniProt P03928 (P03928 whole entry, looked up): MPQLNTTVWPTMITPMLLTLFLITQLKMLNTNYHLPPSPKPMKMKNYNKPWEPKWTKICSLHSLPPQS
Sequence of UniProt O60829 (O60829 whole entry, looked up): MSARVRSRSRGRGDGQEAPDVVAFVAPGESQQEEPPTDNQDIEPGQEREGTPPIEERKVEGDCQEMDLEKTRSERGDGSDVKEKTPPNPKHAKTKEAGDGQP

Target | log2 fold change (vemurafenib) | log2 fold change [1] | log2 fold change (barasertib) | log2 fold change [2] | log2 fold change (volasertib) | log2 fold change [3] | log2 fold change [4] | log2 fold change [5] | log2 fold change (saracatinib) | log2 fold change (sotrastaurin)
OSBPL6 isoform 5 (UniProt Q9BZF3) | -0.026 | -0.021 | -0.015 | -0.052 | -0.072 | 0.015 | -0.004 | 0.084 | -0.009 | -0.035
MTA2 (UniProt O94776) | 0.007 | 0.018 | 0.026 | 0.03 | -0.008 | 0.025 | -0.021 | -0.031 | 0.015 | 0.042
NUDT5 (UniProt C9JYY9) | – | – | – | 0.036 | – | – | – | – | – | –
P2RY1 (UniProt P47900) | – | -0.08 | 0.034 | 0.006 | -0.111 | 0.022 | 0.057 | 0.093 | 0.015 | –
NOCT (UniProt Q9UK39) | – | -0.04 | – | 0 | 0.02 | 0.004 | – | – | -0.103 | -0.073
PARD3B (UniProt Q8TEW8) | – | – | – | – | – | – | 1.46 | -0.046 | -0.002 | –
NPLOC4 (UniProt I3L3I1) | – | – | 0.125 | 0.104 | – | – | – | – | 0.152 | -0.108
NUB1 isoform 2 (UniProt Q9Y5A7) | – | – | – | – | – | – | – | – | – | -0.003
MUC5AC (UniProt P98088) | – | – | – | – | – | 0 | – | – | – | –
NUB1 (UniProt H7C5N1) | – | – | – | – | – | 0.312 | – | – | – | –
PAGE4 (UniProt O60829) | – | 0.015 | 0.108 | 0.039 | 0.002 | -0.042 | 0.476 | -0.158 | 0.046 | 0.092
NR2F2 (UniProt P24468) | – | -0.081 | 0.01 | – | -0.146 | -0.028 | 0.005 | -0.216 | 0.014 | 0.013
MTHFD1 (UniProt V9GZ32) | – | 0.008 | – | – | -0.145 | – | – | – | – | –
NUMB (UniProt P49757) | 0.001 | 0.001 | 0.028 | 0.06 | -0.015 | 0.008 | 0.055 | -0.061 | 0.024 | -0.134
ORC3 (UniProt Q9UBD5) | – | -0.16 | – | – | 0.003 | – | 0.185 | -0.06 | – | –
MYBL2 (UniProt P10244) | -0.07 | – | – | 0.013 | – | 0.069 | 0.217 | -0.296 | 0.057 | 0.043
NSUN7 (UniProt Q8NE18) | -0.098 | -0.046 | -0.084 | -0.016 | 0.077 | -0.049 | -0.039 | -0.032 | – | 0.017
MYO9A isoform 4 (UniProt B2RTY4) | 0.248 (active) | 0.023 | 0.053 | – | -0.028 | -0.019 | -0.021 | 0.002 | -0.068 | 0.093
MYLK (UniProt Q15746) | -0.254 | -0.022 | -0.097 | -0.675 (active) | -0.053 | – | -0.169 | 0.014 | – | -0.084
MYO10 (UniProt Q9HD67) | 0.483 | – | 0.171 | – | – | -0.185 | 1.26 (active) | -0.381 | – | -0.287
MT-ATP8 (UniProt P03928) | 0.033 | -0.036 | 0.057 | 0.063 | 0.015 | 0.128 | 0.711 (active) | -0.144 | – | -0.084
MYH6 (UniProt P13533) | – | -0.081 | 0.006 | 0.215 | 0.084 | -0.137 | – | – | – | -0.017
NUMB isoform 2 (UniProt P49757) | – | – | – | – | – | -0.146 | – | – | -0.04 | –
